Experimental data published in PubChem BioAssay (NCI).
This is part of a sample that, as a whole, favours compounds with a hit. Of some 83,000 tested, about 20% had one in any assay.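 In brief: 96-well plates, 48 h treatment, single concentration, percent growth endpoint.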 The source made the active and inactive calls. Rule for the calls: active = growth percent below 10; inactive = the rest.

Experiments:
Assay in all cases: NCI-60 one-dose screen, 48 h (100 = growth as untreated, 0 = no growth, -100 = all killed)
Conditions in all cases: 10 µM unless noted
HCT-15 colon = system: HCT-15 colon
HT29 colon = system: HT29 colon
SNB-75 CNS = system: SNB-75 CNS
SNB-19 CNS = system: SNB-19 CNS
U251 CNS = system: U251 CNS
PC-3 prostate = system: PC-3 prostate
SK-MEL-5 melanoma = system: SK-MEL-5 melanoma
UACC-62 melanoma = system: UACC-62 melanoma
LOX IMVI melanoma = system: LOX IMVI melanoma
SK-MEL-28 melanoma = system: SK-MEL-28 melanoma
SK-MEL-2 melanoma = system: SK-MEL-2 melanoma
EKVX NSCLC = system: EKVX NSCLC
SN12C renal = system: SN12C renal
UO-31 renal = system: UO-31 renal
TK-10 renal = system: TK-10 renal
ACHN renal = system: ACHN renal
CAKI-1 renal = system: CAKI-1 renal
A498 renal = system: A498 renal
CCRF-CEM leukemia = system: CCRF-CEM leukemia
MOLT-4 leukemia = system: MOLT-4 leukemia

Measured: growth

CC(CN1CCN(CC(C)Nc2ccnc3cc(Cl)ccc23)CC1)Nc1ccnc2cc(Cl)ccc12 (stereo not given)
active: HCT-15 colon -1.75% | HT29 colon -19.7% | SNB-75 CNS -26.8% | U251 CNS 0.467% | SK-MEL-5 melanoma -97.6% | UACC-62 melanoma -62.7% | LOX IMVI melanoma -86.1% | SK-MEL-28 melanoma -91.4% | SK-MEL-2 melanoma -37.9% | UO-31 renal -49.5% | TK-10 renal -48% | CCRF-CEM leukemia 5.14% | MOLT-4 leukemia 4.88%
inactive: SNB-19 CNS 31.6% | PC-3 prostate 26.2% | EKVX NSCLC 67.3% | SN12C renal 57.7% | ACHN renal 19.1% | CAKI-1 renal 11.2% | A498 renal 84.7%

c1cc(C2CCCCC2)ccc1-c1cnc2nonc2n1
inactive: SNB-75 CNS 26.6% | SNB-19 CNS 37.2% | U251 CNS 21.6% | PC-3 prostate 23.9% | SK-MEL-5 melanoma 22.6% | SK-MEL-28 melanoma 65.5% | EKVX NSCLC 37.3% | SN12C renal 19.5% | UO-31 renal 29% | TK-10 renal 15.6% | ACHN renal 34.6% | CAKI-1 renal 34.2%
active: HCT-15 colon 9.57% | HT29 colon 3.11% | UACC-62 melanoma 8.73% | LOX IMVI melanoma 2.13% | SK-MEL-2 melanoma 8.16% | A498 renal 9.62% | CCRF-CEM leukemia 3.66% | MOLT-4 leukemia -5.4%

O=C(c1ccccc1)c1cccc(C(Br)Br)c1
inactive: HCT-15 colon 73.4% | HT29 colon 63.5% | SNB-75 CNS 73.9% | SNB-19 CNS 83.6% | U251 CNS 88.9% | PC-3 prostate 91.8% | SK-MEL-5 melanoma 74% | UACC-62 melanoma 81.1% | LOX IMVI melanoma 80.6% | SK-MEL-28 melanoma 93.2% | SK-MEL-2 melanoma 74.5% | EKVX NSCLC 107% | SN12C renal 89.7% | UO-31 renal 74.1% | TK-10 renal 78.9% | ACHN renal 91% | CAKI-1 renal 78.2% | A498 renal 77.2% | CCRF-CEM leukemia 103% | MOLT-4 leukemia 81.5%

CNC(=O)OC1C(O[C@H]2C[C@H]3[C@@H]4CC=C5C[C@@H](O)CC[C@]5(C)[C@H]4CC[C@]3(C)[C@H]2[C@H](C)C(=O)CCC(C)C)OCC(O)C1OC1OCC(O)C(O)C1OC(=O)c1ccc(OC)cc1 (stereo not given in full)
inactive: HT29 colon 14.7% | SNB-75 CNS 18.4% | SNB-19 CNS 23.2% | EKVX NSCLC 30.1% | SN12C renal 59.9% | TK-10 renal 14% | ACHN renal 39.2%
active: HCT-15 colon 0.802% | U251 CNS 1.48% | PC-3 prostate -21.8% | SK-MEL-5 melanoma -27.9% | UACC-62 melanoma -27.6% | LOX IMVI melanoma -31.3% | SK-MEL-28 melanoma -53.3% | SK-MEL-2 melanoma -33.6% | UO-31 renal -18.8% | CAKI-1 renal 0.834% | A498 renal -60.3% | CCRF-CEM leukemia -13.7% | MOLT-4 leukemia -40.2%

CC(=O)Nc1ccc(/C=N/N2CCCCCC2)cc1
inactive: HCT-15 colon 102% | HT29 colon 102% | SNB-75 CNS 86.2% | SNB-19 CNS 91.8% | U251 CNS 90.4% | PC-3 prostate 109% | SK-MEL-5 melanoma 106% | UACC-62 melanoma 95.9% | LOX IMVI melanoma 101% | SK-MEL-28 melanoma 103% | SK-MEL-2 melanoma 118% | EKVX NSCLC 98.8% | SN12C renal 83.3% | UO-31 renal 93.9% | TK-10 renal 114% | ACHN renal 79.1% | CAKI-1 renal 92.7% | A498 renal 108% | CCRF-CEM leukemia 106% | MOLT-4 leukemia 102%

CCN1C(=O)N(CC)C2C1NN=c1s/c(=C\c3ccco3)c(=O)n12 (stereo not given)
inactive: HCT-15 colon 19.9% | SNB-19 CNS 22.7% | U251 CNS 22.7% | PC-3 prostate 17.7% | SK-MEL-5 melanoma 12.8% | UACC-62 melanoma 29.2% | LOX IMVI melanoma 40.4% | SK-MEL-28 melanoma 58.9% | SK-MEL-2 melanoma 30% | EKVX NSCLC 36.3% | SN12C renal 47.5% | UO-31 renal 60% | TK-10 renal 57.6% | ACHN renal 54.9% | CAKI-1 renal 46% | A498 renal 21.5% | CCRF-CEM leukemia 10% | MOLT-4 leukemia 31.7%
active: HT29 colon 8.57% | SNB-75 CNS -1.06%

COc1cc(C2C(C#N)=C(N)Oc3cc4c(cc32)OCO4)cc2c1OCO2 (stereo not given)
inactive: HCT-15 colon 21.5% | SNB-19 CNS 45.7% | U251 CNS 28.4% | PC-3 prostate 27.9% | SK-MEL-5 melanoma 19.8% | UACC-62 melanoma 30.7% | LOX IMVI melanoma 38.3% | SK-MEL-28 melanoma 41.7% | SK-MEL-2 melanoma 56.6% | EKVX NSCLC 55.7% | SN12C renal 35.2% | UO-31 renal 46.3% | TK-10 renal 72.1% | ACHN renal 35% | CAKI-1 renal 60.8% | CCRF-CEM leukemia 18.2% | MOLT-4 leukemia 20.3%
active: HT29 colon 9.21% | SNB-75 CNS -9.64% | A498 renal 8.65%

COc1cc(C2CC(c3ccccc3)=NN2C=O)ccc1Oc1nc2c(c(=O)n(C)c(=O)n2C)n1C (stereo not given)
inactive: HCT-15 colon 87.9% | HT29 colon 69.9% | SNB-75 CNS 92% | SNB-19 CNS 61.9% | U251 CNS 86.5% | PC-3 prostate 72.8% | SK-MEL-5 melanoma 59.2% | UACC-62 melanoma 86.2% | LOX IMVI melanoma 55% | SK-MEL-28 melanoma 95.1% | SK-MEL-2 melanoma 101% | EKVX NSCLC 74.1% | SN12C renal 49% | UO-31 renal 62.4% | TK-10 renal 110% | ACHN renal 86.9% | CAKI-1 renal 79.4% | A498 renal 81.3% | CCRF-CEM leukemia 77.9% | MOLT-4 leukemia 62.2%

C=C(c1ccc(C(=O)NCCCn2ccnc2)cc1)c1cc2c(cc1C)C(C)(C)CCC2(C)C
active: PC-3 prostate -6.2% | SK-MEL-5 melanoma 0.58% | LOX IMVI melanoma -25.7% | SK-MEL-28 melanoma 6.96% | UO-31 renal -20.4% | ACHN renal -16.6% | CAKI-1 renal -35.6%
inactive: HCT-15 colon 21.1% | HT29 colon 16.1% | SNB-75 CNS 41.4% | SNB-19 CNS 48.4% | U251 CNS 12.1% | UACC-62 melanoma 66.7% | SK-MEL-2 melanoma 55.9% | EKVX NSCLC 27.1% | SN12C renal 19.5% | TK-10 renal 84.9% | A498 renal 116% | CCRF-CEM leukemia 13.5% | MOLT-4 leukemia 11.1%

CCCCCCCCCCCCCCCCCC(=O)OCCCCCCCCCCCCC
inactive: HCT-15 colon 108% | HT29 colon 103% | SNB-75 CNS 104% | SNB-19 CNS 113% | U251 CNS 108% | PC-3 prostate 102% | SK-MEL-5 melanoma 114% | UACC-62 melanoma 113% | LOX IMVI melanoma 103% | SK-MEL-28 melanoma 125% | SK-MEL-2 melanoma 112% | EKVX NSCLC 106% | SN12C renal 111% | UO-31 renal 95% | TK-10 renal 122% | ACHN renal 104% | CAKI-1 renal 103% | A498 renal 105% | CCRF-CEM leukemia 73% | MOLT-4 leukemia 113%

O=C(NCCN1CCCCC1)n1cc(-c2ccncc2)c(-c2ccc(Cl)c(O)c2)n1
inactive: HCT-15 colon 86.6% | HT29 colon 95.5% | SNB-75 CNS 78.9% | SNB-19 CNS 101% | U251 CNS 98.5% | PC-3 prostate 84.6% | SK-MEL-5 melanoma 73.2% | UACC-62 melanoma 37.9% | LOX IMVI melanoma 64.7% | SK-MEL-28 melanoma 37.5% | SK-MEL-2 melanoma 60.8% | EKVX NSCLC 114% | SN12C renal 81.6% | UO-31 renal 55.4% | TK-10 renal 79.4% | ACHN renal 57.4% | CAKI-1 renal 109% | A498 renal 114% | CCRF-CEM leukemia 87% | MOLT-4 leukemia 88.2%

CCc1c(C)c2ccc(O)c(-c3cc(-c4ccccc4)c(C#N)c(=O)[nH]3)c2oc1=O
inactive: HCT-15 colon 96.5% | HT29 colon 125% | SNB-75 CNS 52.7% | SNB-19 CNS 108% | U251 CNS 100% | PC-3 prostate 107% | SK-MEL-5 melanoma 94.7% | UACC-62 melanoma 77.3% | LOX IMVI melanoma 93.1% | SK-MEL-28 melanoma 107% | SK-MEL-2 melanoma 117% | EKVX NSCLC 101% | SN12C renal 105% | UO-31 renal 62.9% | TK-10 renal 124% | ACHN renal 103% | CAKI-1 renal 70% | A498 renal 116% | CCRF-CEM leukemia 103% | MOLT-4 leukemia 98.3%

COc1ccc2nc3ccccc3c(NCc3ccc(C)cc3)c2c1
inactive: HCT-15 colon 11.4% | SNB-75 CNS 46.6% | SNB-19 CNS 29.2% | U251 CNS 15.3% | PC-3 prostate 11.4% | SK-MEL-5 melanoma 34.4% | UACC-62 melanoma 55.7% | SK-MEL-28 melanoma 66.4% | SK-MEL-2 melanoma 70% | EKVX NSCLC 35.2% | SN12C renal 23.6% | UO-31 renal 13.4% | TK-10 renal 47% | ACHN renal 16.3% | CAKI-1 renal 26.2%
active: HT29 colon 1.23% | LOX IMVI melanoma -6.01% | A498 renal -1.58% | CCRF-CEM leukemia 7.09% | MOLT-4 leukemia 0.305%

Cn1cnc([N+](=O)[O-])c1S(=O)(=O)Oc1cccc2ccccc12
inactive: HT29 colon 10.9% | SNB-75 CNS 83.2% | SNB-19 CNS 98.8% | U251 CNS 57.6% | PC-3 prostate 57.4% | SK-MEL-5 melanoma 93% | UACC-62 melanoma 80.7% | SK-MEL-28 melanoma 85.1% | SK-MEL-2 melanoma 85% | EKVX NSCLC 97.1% | SN12C renal 79.2% | TK-10 renal 96.3% | A498 renal 97.6% | MOLT-4 leukemia 32.8%
active: HCT-15 colon 1.87% | LOX IMVI melanoma -45.1% | UO-31 renal -31% | ACHN renal 4.28% | CAKI-1 renal -20.9% | CCRF-CEM leukemia -1.53%

CC(=O)O[C@H]1CC[C@]2(C)[C@H]3CC=C4[C@@H]5CC(C)(C)CC[C@]5(C(=O)OCC(COC(=O)C(Cl)Cl)(COC(=O)C(Cl)Cl)NC(=O)C(Cl)Cl)CC[C@@]4(C)[C@]3(C)CC[C@H]2C1(C)C
active: HT29 colon 8.55%
inactive: HCT-15 colon 46.7% | SNB-75 CNS 85.9% | SNB-19 CNS 90.4% | U251 CNS 45.1% | PC-3 prostate 22.7% | SK-MEL-5 melanoma 71.9% | UACC-62 melanoma 84.4% | LOX IMVI melanoma 65.9% | SK-MEL-28 melanoma 87.3% | SK-MEL-2 melanoma 77.7% | EKVX NSCLC 65% | SN12C renal 71.8% | UO-31 renal 62.5% | TK-10 renal 78.1% | ACHN renal 62.4% | CAKI-1 renal 63% | A498 renal 93.2% | CCRF-CEM leukemia 64.8% | MOLT-4 leukemia 44.9%
